Structures are written as SMILES. Where “and” joins values, the source holds several entries; their conditions need not be identical. Equal entries are not always repeated. Out of some 16,000 compounds screened, about 5,100 (32%) were called active. Inconclusive results (about 25%) are left out. This is one part of the list. A number with no mark means an inactive call. The call rests on the fitted dose curve; in most records, active means well fitted curve in the direction sought with a large enough effect; inconclusive means small, poorly fitted or top-dose-only effect, or effect the other way; inactive means no such curve, though single readings can be large or run the other way.

The AC50 is the concentration giving half of the maximal activity seen.
On the % scale 0 is the no-effect control and ±100 the full control effect.

In this test the target is Cytochrome P450 3A4 (Homo sapiens) (UniProt P08684). In words: Cytochrome panel assay with activity outcomes. The note with it: recombinant CYP, pro-luciferin dealkylation, luminescence, p450-cyp3a4; series mostly up to 57.1 µM.
Cytochrome P450 3A4 (Homo sapiens), sequence (P08684 whole entry, looked up): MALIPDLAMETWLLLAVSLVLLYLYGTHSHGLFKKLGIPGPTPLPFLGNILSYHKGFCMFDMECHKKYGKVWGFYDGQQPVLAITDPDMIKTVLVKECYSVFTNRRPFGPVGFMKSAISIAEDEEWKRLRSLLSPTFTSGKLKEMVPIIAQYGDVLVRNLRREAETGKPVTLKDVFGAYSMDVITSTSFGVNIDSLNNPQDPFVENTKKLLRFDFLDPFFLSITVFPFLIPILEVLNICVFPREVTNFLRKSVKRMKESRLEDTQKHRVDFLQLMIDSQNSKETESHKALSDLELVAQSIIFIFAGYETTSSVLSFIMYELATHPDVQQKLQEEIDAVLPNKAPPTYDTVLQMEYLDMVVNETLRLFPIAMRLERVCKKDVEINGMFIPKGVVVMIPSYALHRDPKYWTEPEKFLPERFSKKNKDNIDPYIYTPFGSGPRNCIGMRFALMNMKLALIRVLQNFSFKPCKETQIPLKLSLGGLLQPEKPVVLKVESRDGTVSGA
On to `O=[N+]([O-])c1ccc2nc(-c3ccccc3)n(OCc3ccc(Cl)cc3)c2c1`, for which the AC50 entry is “inactive”.

As for `OC[C@H]1NC[C@@H](O)[C@@H](O)[C@H]1O`, the AC50 entry is “inactive”.

As to `CN(/C=C/C(=O)C(F)(F)F)Cc1ccccc1`, the AC50 result was “inactive”.

In the case of `Cc1nn(C(C)C(=O)Nc2ccc(Cl)cn2)c(C)c1[N+](=O)[O-]` (stereo not given), the AC50 is 15.8 µM (active).

On to `Clc1ccc(CSCCc2ccncc2)cc1Cl`, for which the AC50 was 1 µM (active).

As for `COc1ccccc1-c1cncnc1NCc1ccccc1`, the half-maximal activity concentration (AC50) was 0.251 µM (active).

In the case of `CCCNC(=S)Nc1ccc(Br)cc1`, the AC50 result was “inactive”.

With `COc1ccccc1C(=O)NCCn1cc(SCC(=O)Nc2nnc(C)s2)c2ccccc21`, the AC50 was 6.31 µM (active).

Consider `C#CCCCO/N=C1/C[C@@H](O)[C@@H](O)[C@@H]2[C@H]3C(=O)N(c4ccc(F)cc4F)C(=O)[C@@H]3CC[C@@H]12`, for which the AC50 is 3.16 µM (active).

`CN(C)c1ncc2nc(-c3ccc(F)cc3)c(=O)n(CCc3ccccc3)c2n1`: the AC50 entry is “inactive”.

As for `CN(C)c1ncc2nc(-c3ccc(Cl)cc3)c(=O)n(C)c2n1`, the AC50 entry was “inactive”.

On to `COc1ccc(NS(=O)(=O)c2ccc(I)cc2)cc1N1CCN(C)CC1`, for which the AC50 entry was “inactive”.

For the molecule `Oc1ccc(-c2[nH]ncc2-c2ccc(Cl)cc2)c(O)c1`, the AC50 is 0.562 µM (active).

As for `CC(=O)N1CCN(C)CC1`, the AC50 entry is “inactive”.

Consider `N#Cc1ccc(CN2CCC3(CC2)CCN(C(=O)c2cc(C(F)(F)F)cc(C(F)(F)F)c2)CC3)cc1`, for which the AC50 result is “inactive”.

As to `Cc1cc(C)c(O)c(Cc2cccc(Cc3cc(C)cc(C)c3O)c2O)c1`, the activity, negative = inhibition is 6.11% [at 11.4 µM].

Consider `CCNC(=S)N1CCC(NC(=O)C2CCCCC2)CC1`, for which the AC50 is 14.1 µM (active).

Take `COc1ccc(CNc2ncnc3ccc(-c4cccnc4)cc23)c(OC)c1`: the concentration at half-maximal activity (AC50) was 1.26 µM (active).

In the case of `COCCNC(=O)c1ccc2c(c1)ncn2-c1ccc(F)c(F)c1`, the AC50 result was “inactive”.

As to `COc1ccc(-c2ccc(=N)n(CCCC(=O)O)n2)cc1`, the AC50 result was “inactive”.

For `Cc1ccc(OCC(=O)Nc2ccc(Cl)cc2)c(-n2nc3ccccc3n2)c1`, the activity, negative = inhibition is -10.5% [at 2.29 µM].

For `COc1ccccc1-c1cncnc1NCc1cccnc1`, the AC50 was 0.501 µM (active).

`CCC/C=C(\CCC)C(NS(=O)(=O)c1cccc2cccnc12)c1ccc(-c2ccccc2)cc1` (stereo not given): the AC50 is 3.16 µM (active).

With `CCOC(=O)c1c2ccc(OCC(=O)N/N=C/c3ccc(Cl)cc3)cc2n2ccccc12`, the activity, negative = inhibition was -26.7% [at 2.29 µM].

For `C[n+]1ccc(/C=C/c2ccc(Br)cc2)cc1`, the AC50 result is “inactive”.

On to `COc1ccc(O[C@H]2C=C[C@@H](c3ccccc3)O[C@H]2COC(=O)CC/C(C)=N\O[C@@H](C)c2cn([C@H](CO)Cc3ccccc3)nn2)cc1`, for which the AC50 is 3.98 µM (active) and 5.01 µM (active).

`C#CCCCCCCCCCCCCCCCC(=O)O`: the AC50 result was “inactive”.

`COC(=O)CSc1nc(C)cc(C(F)(F)F)c1C#N`: the activity, negative = inhibition is -14.9% [at 2.29 µM].

Turning to `ClC(Cl)(Cl)C(N1CCN(c2ccccc2)CC1)N1CCN(c2ccccc2)CC1`, the activity, negative = inhibition was -3.89% [at 11.4 µM].

Regarding `O=C(NCCCn1ccnc1)c1ccc(Br)c(S(=O)(=O)N2CCOCC2)c1`, the AC50 is 2 µM (active).

Take `O=C(Nc1ccc(F)cc1)c1cc(S(=O)(=O)N2CCCCC2)cs1`: the AC50 was 14.1 µM (active).

As to `CC(C)CO/N=C1/C[C@@H](O)[C@@H](O)[C@@H]2[C@@H]3C(=O)N(Cc4ccccc4)C(=O)[C@H]3CC[C@@H]12`, the activity, negative = inhibition is -11.8% [at 11.4 µM].

With `CC(C)OC(=O)c1cccc(C(=O)Oc2ccc(Br)cc2)n1`, the AC50 entry is “inactive”.

`CCN1CCN(c2nc(-c3ccccn3)nc3ccccc23)CC1`: the activity, negative = inhibition was 9.59% [at 2.29 µM].

Consider `COc1cc(O)oc1C=Nc1ccc(C(F)(F)F)cc1`, for which the AC50 is 8.91 µM (active).

`CS(=O)(=O)Nc1ccc(Nc2c3ccccc3nc3ccccc23)cc1`: the activity, negative = inhibition was -25.8% [at 11.4 µM].

`Cc1cc2nnc(SCC(=O)OC(C)C)n2c2ccccc12`: the AC50 result was “inactive”.

For `N#Cc1cc2nc(O)c(O)nc2cc1[N+](=O)[O-]`, the AC50 entry was “inactive”.

In the case of `CN(C)c1ccc(-c2nccc(Nc3ccc(F)cc3)n2)cc1`, the AC50 was 12.6 µM (active).

Turning to `O=C(CSc1n[nH]c(-c2ccccc2O)n1)N1CCCc2ccccc21`, the AC50 is 3.16 µM (active).

Consider `CCN1CCN(CCCNC(=O)c2cc3cc4ccc(OC)cc4nc3o2)CC1`, for which the AC50 entry is “inactive”.

Take `O=C(c1cccs1)n1nc(-c2ccc(Cl)cc2)nc1NCc1ccco1`: the activity, negative = inhibition was -4.78% [at 2.29 µM].

On to `CN(C)Cc1ccccc1-c1ccc2ncnc(N3CCOCC3)c2c1`, for which the AC50 is 20 µM (active).

Take `Cc1ccccc1-c1nc(N2CCN(C)CC2)c2ccccc2n1`: the AC50 is 20 µM (active).

As for `CCn1ncc(/C=C/C(=O)NCc2cn(C)nc2C)c1C`, the AC50 entry is “inactive”.

As to `COc1cc2ccccc2cc1C(=O)Nc1ccc(S(=O)(=O)Nc2cc(C)on2)cc1`, the activity, negative = inhibition is 6.01% [at 11.4 µM].

For `COc1ccccc1CNc1cc(-c2ccoc2)ncn1`, the AC50 is 15.8 µM (active).

Turning to `Clc1ccc(-c2nnc(-c3cccc4ccccc34)o2)cc1Cl`, the activity, negative = inhibition was -4.35% [at 11.4 µM].

Consider `C[C@H](NC(=O)c1ccc(Cl)c(Cl)c1)c1ccc(-c2ccccc2)cc1`, for which the activity, negative = inhibition was -6.52% [at 11.4 µM].

With `O=S(=O)(c1ccccc1)N1CCC2(CC1)CN(Cc1nccs1)C2`, the AC50 entry is “inactive”.

`N#Cc1c(-c2ccccc2)ccnc1Oc1ccccc1`: the AC50 entry is “inactive”.

Turning to `CN(CCCNC(=O)c1ccc(/C=N/O)nc1)CCCN(C)Cc1ccccc1`, the AC50 result was “inactive”.

As to `COc1ccc(OCc2nnc(SCC(=O)N3c4ccccc4Sc4ccc(Cl)cc43)o2)cc1`, the AC50 is 3.55 µM (active).

Consider `CC(=O)N[C@H](Cc1ccc(O)cc1)C(=O)O`, for which the activity, negative = inhibition was -12.2% [at 11.4 µM].

For `Cc1nn(C)c(C(=O)NNC(=S)Nc2ccc(Cl)cc2)c1[N+](=O)[O-]`, the activity, negative = inhibition was -8.67% [at 2.29 µM].

Source of the values: PubChem BioAssay AID1851 (National Center for Advancing Translational Sciences (NCATS), 2009).
